Laboratory results reported in PubChem BioAssay AID1159580 (chemical genetic matrix, 2015).
“And” between values parts separate entries of the source, which are not always exact repeats. Identical values can stand only once. Hit rate of the full screen: of about 5,500 compounds, about 2,000 (36%) were called active. Roughly 18% stayed inconclusive and do not appear here. Rule as the data show it: active = normalized growth mostly below about 0.91 (no sharp cut-off); inconclusive = no clear call, values can overlap the other calls; inactive = mostly above about 0.92. The list shows a part of the results.

Test: chemical genetic growth profiling, strain panel (AID 1159580);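 also: tested at 20 µM; growth read once vehicle control cultures reached saturation at 30 °C; 1 = growth at the plate median or of vehicle wells; lower values mean less growth of the strain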
Conditions: S. cerevisiae deletion strains, growth OD

Measured: normalized growth

C=C[C@@H](C1=CC(=O)C(OC)=C(OC)C1=O)c1ccccc1
inactive: locus YBR171W, strain sec66, stronger effect = lower value 0.996 | locus YBR229C, strain ROT2, stronger effect = lower value 0.989 | locus YCL029C, strain bik1, stronger effect = lower value 0.968 | locus YDL005C, strain med2, stronger effect = lower value 1 | locus YDL040C, strain nat1, stronger effect = lower value 1.01 | locus YDL074C, strain BRE1, stronger effect = lower value 0.962 | locus YDL101C, strain DUN1, stronger effect = lower value 0.97 | locus YDL185W, strain tfp1, stronger effect = lower value 0.945 | locus YDR001C, strain nth1, stronger effect = lower value 0.997 | locus YDR069C, strain doa4, stronger effect = lower value 0.995 | locus YDR101C, strain arx1, stronger effect = lower value 0.998 | locus YDR159W, strain sac3, stronger effect = lower value 1.02 | locus YDR195W, strain ref2 1.09 | locus YDR335W, strain msn5, stronger effect = lower value 0.977 | locus YEL037C, strain rad23, stronger effect = lower value 0.952 | locus YER016W, strain bim1, stronger effect = lower value 0.999 | locus YER110C, stronger effect = lower value 0.97 | locus YER111C, strain swi4, stronger effect = lower value 0.994 | locus YER155C, strain BEM2, stronger effect = lower value 0.985 | locus YGL078C, strain dbp3, stronger effect = lower value 0.966 | locus YGL167C, strain pmr1, stronger effect = lower value 0.972 | locus YHR079C, strain IRE1 (second series), stronger effect = lower value 0.96 | locus YHR079C, strain IRE1, stronger effect = lower value 0.888 | locus YIR030C, strain dcg1, stronger effect = lower value 0.967 | locus YJL129C, strain trk1, stronger effect = lower value 0.978 | locus YJL134W, strain LCB3, stronger effect = lower value 0.986 | locus YJL154C, strain vps35, stronger effect = lower value 1.01 | locus YJL187C, strain SWE1 (second series), stronger effect = lower value 0.977
active: locus YAL021C, strain ccr4, stronger effect = lower value 0.899 | locus YAL026C, strain drs2, stronger effect = lower value 0.405 | locus YAL030W, strain snc1, stronger effect = lower value 0.825 | locus YBL061C, strain skt5, stronger effect = lower value 0.859 | locus YBR009C, strain hhf1, stronger effect = lower value 0.273 | locus YBR021W, strain FUR4, stronger effect = lower value 0.516 | locus YBR023C, strain chs3, stronger effect = lower value 0.816 | locus YBR231C, strain swc5, stronger effect = lower value 0.742 | locus YBR279W, strain paf1, stronger effect = lower value 0.703 | locus YCL011C, strain gbp2, stronger effect = lower value 0.307 | locus YCL016C, strain dcc1, stronger effect = lower value 0.581 | locus YCL069W, strain vba3, stronger effect = lower value 0.45 | locus YCR088W, strain abp1, stronger effect = lower value 0.911 | locus YDL035C, strain GPR1, stronger effect = lower value 0.277 | locus YDL192W, strain arf1, stronger effect = lower value 0.266 | locus YDR137W, strain rgp1, stronger effect = lower value 0.694 | locus YDR150W, strain NUM1, stronger effect = lower value 0.61 | locus YDR162C, strain NBP2, stronger effect = lower value 0.0631 | locus YDR297W, strain sur2, stronger effect = lower value 0.802 | locus YDR318W, strain mcm21, stronger effect = lower value 0.181 | locus YDR334W, strain swr1, stronger effect = lower value 0.472 | locus YDR388W, stronger effect = lower value 0.827 | locus YDR392W, strain spt3, stronger effect = lower value 0.146 | locus YDR502C, strain sam2, stronger effect = lower value 0.665 | locus YEL003W, strain gim4, stronger effect = lower value 0.553 | locus YEL061C, strain CIN8 (second series), stronger effect = lower value 0.642 | locus YER015W, strain faa2, stronger effect = lower value 0.588 | locus YER155C, strain BEM2 (second series), stronger effect = lower value 0.413 | locus YER167W, strain BCK2, stronger effect = lower value 0.252 | locus YFR010W, strain ubp6, stronger effect = lower value 0.869 | locus YGL086W, strain mad1, stronger effect = lower value 0.142 | locus YGL173C, strain kem1, stronger effect = lower value 0.632 | locus YGL227W, strain vid30, stronger effect = lower value 0.473 | locus YGL240W, strain doc1, stronger effect = lower value 0.723 | locus YGL248W, strain PDE1, stronger effect = lower value 0.125 | locus YGL253W, strain hxk2, stronger effect = lower value 0.838 | locus YGR078C, strain PAC10, stronger effect = lower value 0.0851 | locus YGR135W, strain pre9, stronger effect = lower value 0.306 | locus YGR252W, strain gcn5, stronger effect = lower value 0.369 | locus YHR013C, strain ard1, stronger effect = lower value 0.507 | locus YHR027C, strain rpn1, stronger effect = lower value 0.775 | locus YHR030C, strain SLT2, stronger effect = lower value 0.0586 and 0.753 | locus YHR094C, strain hxt1, stronger effect = lower value 0.782 | locus YHR129C, strain ARP1, stronger effect = lower value 0.212 | locus YHR142W, strain chs7, stronger effect = lower value 0.603 | locus YHR200W, strain rpn10, stronger effect = lower value 0.788 | locus YIL066C, strain RNR3, stronger effect = lower value 0.148 | locus YIL073C, strain SPO22, stronger effect = lower value 0.341 | locus YIL125W, strain kgd1, stronger effect = lower value 0.919 | locus YJL092W, strain hpr5, stronger effect = lower value 0.883 | locus YJL095W, strain BCK1 (second series), stronger effect = lower value 0.468 | locus YJL115W, strain asf1, stronger effect = lower value 0.82 | locus YJL164C, strain tpk1, stronger effect = lower value 0.376 | locus YJL166W, strain qcr8, stronger effect = lower value 0.245 | locus YJL168C, strain set2, stronger effect = lower value 0.881 | locus YJR066W, strain TOR1, stronger effect = lower value 0.716
0.892 (inactive) and 0.782 (active): locus YJL095W, strain BCK1, stronger effect = lower value
